According to PubChem BioAssay:
The source made the active and inactive calls. Unless noted, how the calls were made is not given here.

What was measured:
[1] = tested on: Wnt5a (protein binding on small-molecule microarray); assay: small molecules binding Wnt5a protein – biophysical, small-molecule microarray, 635/667 nm fluorescence, primary screen (AID 1142); settings: 635 nm fluorescence, higher = more signal;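 further: fluorescence read at 667 nm with signal to noise per printed feature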
[2] = ATP-based viability of Huh7 replicon cells – cell-based, CellTiter-Glo luminescence, basal, 48 h, cytotoxicity control for HCV replication inhibitor project, primary screen (AID 1143); settings: higher = more signal, called active from +8 up or from −8 down;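 further: Huh7 hepatoma cells carrying a hepatitis C replication reporter with no stimulus; test concentration not given here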
[3] = Pseudomonas biofilm growth suppression – PAO1 strain, BacTiter-Glo luminescence, LB-PBS, primary screen (AID 1144); settings: P. aeruginosa PAO1 biofilm, 12 h, higher = more signal
[4] = basal CRE-LacZ reporter activity in PC12 – cell-based, unstimulated, primary screen (AID 1145); settings: no forskolin, luminescence, 4.5 h, higher = more signal, called active from +8 up or from −8 down
[5] = forskolin-driven CRE-LacZ activity in PC12 – cell-based, CRE-LacZ reporter, forskolin-stimulated, primary screen (AID 1146); settings: luminescence, 4.5 h, higher = more signal, called active from +8 up or from −8 down;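 further: PC12 cells with 6xCRE LacZ reporter stimulated by forskolin 10 µM; beta-galactosidase reporter signal reflecting CREB driven transcription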
[6] = target: Streptavidin (Streptomyces avidinii) (UniProt P22629); assay: compounds binding control protein streptavidin – biophysical, small-molecule microarray, 635/667 nm fluorescence, artefact control for SMM compound annotation, primary screen (AID 1147); settings: higher = more signal;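 further: signal reflects streptavidin binding to arrayed compounds as a control protein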
Chain of Streptavidin (Streptomyces avidinii) (P22629 whole entry, looked up): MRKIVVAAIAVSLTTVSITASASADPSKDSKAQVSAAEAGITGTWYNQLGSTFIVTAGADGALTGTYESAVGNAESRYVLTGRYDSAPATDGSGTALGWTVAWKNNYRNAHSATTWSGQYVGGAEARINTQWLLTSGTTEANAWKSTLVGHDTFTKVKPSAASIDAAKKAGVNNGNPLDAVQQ

[7] = probe aInhba binding on compound microarray – biochemical, small-molecule microarray, 635/667 nm fluorescence, primary screen (AID 1148); settings: higher = more signal;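 further: score merges 667nm spot fluorescence with signal-to-noise for antibody binding to printed compounds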
Torsin-1A (Homo sapiens) [8] = target: Torsin-1A (Homo sapiens) (UniProt O14656); assay: TOR1A wild-type binding on microarray – cell lysate, small-molecule microarray, lysate, 635/667 nm, primary screen (AID 1149); settings: COS7 hTOR1A-WT lysate, 635 nm fluorescence, higher = more signal
Chain of Torsin-1A (Homo sapiens) (O14656 whole entry, looked up): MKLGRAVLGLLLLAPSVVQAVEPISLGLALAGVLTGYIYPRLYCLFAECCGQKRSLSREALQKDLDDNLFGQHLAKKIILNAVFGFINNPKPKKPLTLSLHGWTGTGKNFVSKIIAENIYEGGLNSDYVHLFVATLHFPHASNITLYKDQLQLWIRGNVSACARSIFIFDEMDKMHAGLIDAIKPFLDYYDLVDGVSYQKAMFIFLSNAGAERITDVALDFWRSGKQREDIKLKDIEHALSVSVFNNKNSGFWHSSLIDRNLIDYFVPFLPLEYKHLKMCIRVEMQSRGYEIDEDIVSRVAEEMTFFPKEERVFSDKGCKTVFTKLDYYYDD

Torsin-1A (Homo sapiens) [9] = target: Torsin-1A (Homo sapiens) (UniProt O14656); assay: torsin A mutant lysate binding on microarrays – cell lysate, small-molecule microarray, COS7 lysate, 635/667 nm fluorescence, primary screen (AID 1150); settings: COS7 hTOR1A mutant lysate, 635 nm fluorescence, higher = more signal;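 further: score pools 667 nm emission and signal to noise measuring lysate protein binding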
[10] = tested on: Sonic hedgehog protein (Shh); assay: Sonic hedgehog microarray binding compounds – biochemical, small-molecule microarray, 635/667 nm fluorescence, primary screen (AID 1151); settings: 635 nm fluorescence, higher = more signal;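 further: Shh protein binding to compounds spotted on small-molecule microarray slides; score combines spot fluorescence intensity with signal-to-noise across triplicate slides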
[11] = optical density shifts of acrAB sulA E. coli – strain DRC41, OD650, 48 h, E. coli filamentation inducer project, primary screen (AID 1152); settings: higher = more signal, called active from +8 up or from −8 down;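 further: E. coli MC1000 strain DRC41 lacking acrAB efflux pump and sulA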
[12] = probe aLefty1 binding on compound microarray – biochemical, small-molecule microarray, 635/667 nm fluorescence, primary screen (AID 1153); settings: higher = more signal;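 further: score merges spot fluorescence with signal-to-noise ratio from the scanned slide images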
[13] = plasmodial surface anion channel blockers, osmotic lysis – cell-based, P. falciparum Indochina, OD700, 1 h, primary screen (AID 1154); settings: P. falciparum Indochina infected RBC osmotic lysis, higher = more signal, called active from +8 up or from −8 down
[14] = plasmodial surface anion channel blockers, osmotic lysis – cell-based, P. falciparum Indochina, OD700, 2 h, primary screen (AID 1155);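 further: lysis reports solute entry through the parasite surface anion channel PSAC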; settings: P. falciparum Indochina infected erythrocytes, higher = more signal, called active from +8 up or from −8 down
[15] = changes in parasitized red cell lysis, either direction – P. falciparum Indochina, OD700, 3 h, PSAC antagonist project, primary screen (AID 1156); settings: P. falciparum-infected erythrocytes, osmotic lysis, higher = more signal, called active from +8 up or from −8 down
[16] = plasmodial surface anion channel blockers, osmotic lysis – cell-based, P. falciparum Indochina, OD700, 18 h, primary screen (AID 1157); settings: P. falciparum Indochina infected erythrocytes, osmotic lysis OD700, 18 h; higher = more signal, called active from +8 up or from −8 down
[17] = S6 kinase pathway phospho-S6 level changes – cell-based, A549, cytoblot, luminescence, serum-stimulated, primary screen (AID 1158); settings: 5 h, higher = more signal;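 further: serum-stimulated A549 lung adenocarcinoma cells; signal is phosphorylated S6 detected by cytoblot immunostaining with HRP secondary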
[18] = target: NADPH oxidase 2 (Homo sapiens) (UniProt P04839); assay: compounds shifting NOX2 Amplex Red fluorescence – cell-based, HEK293-NOX2, PMA-stimulated, NOX inhibitor project, primary screen (AID 1159); settings: 45 min, higher = more signal, called active from +8 up or from −8 down; further: test concentration not given here
Chain of NADPH oxidase 2 (Homo sapiens) (P04839 whole entry, looked up): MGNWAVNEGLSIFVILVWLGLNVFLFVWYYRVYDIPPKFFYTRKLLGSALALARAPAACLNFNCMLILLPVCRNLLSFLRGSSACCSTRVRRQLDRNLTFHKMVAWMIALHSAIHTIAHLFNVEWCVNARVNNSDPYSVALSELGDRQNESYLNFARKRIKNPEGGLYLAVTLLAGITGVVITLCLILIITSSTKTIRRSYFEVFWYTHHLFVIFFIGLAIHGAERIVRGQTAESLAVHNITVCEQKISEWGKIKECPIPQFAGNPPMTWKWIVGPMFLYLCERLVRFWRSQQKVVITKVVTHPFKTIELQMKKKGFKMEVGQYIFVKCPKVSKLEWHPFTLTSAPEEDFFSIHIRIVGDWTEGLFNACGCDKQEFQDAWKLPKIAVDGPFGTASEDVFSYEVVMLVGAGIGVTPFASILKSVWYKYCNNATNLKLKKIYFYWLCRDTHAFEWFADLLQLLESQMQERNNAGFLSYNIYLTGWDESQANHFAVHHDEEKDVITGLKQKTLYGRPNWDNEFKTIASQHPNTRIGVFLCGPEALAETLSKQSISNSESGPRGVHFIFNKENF

[19] = target: NADPH oxidase 4 (Homo sapiens) (UniProt Q9NPH5); assay: compounds shifting NOX4 Amplex Red fluorescence – cell-based, HEK293-NOX4, tetracycline-induced, NOX inhibitor project, primary screen (AID 1160); settings: HEK293-NOX4, Amplex Red H2O2 fluorescence, 45 min; higher = more signal, called active from +8 up or from −8 down
Chain of NADPH oxidase 4 (Homo sapiens) (Q9NPH5 whole entry, looked up): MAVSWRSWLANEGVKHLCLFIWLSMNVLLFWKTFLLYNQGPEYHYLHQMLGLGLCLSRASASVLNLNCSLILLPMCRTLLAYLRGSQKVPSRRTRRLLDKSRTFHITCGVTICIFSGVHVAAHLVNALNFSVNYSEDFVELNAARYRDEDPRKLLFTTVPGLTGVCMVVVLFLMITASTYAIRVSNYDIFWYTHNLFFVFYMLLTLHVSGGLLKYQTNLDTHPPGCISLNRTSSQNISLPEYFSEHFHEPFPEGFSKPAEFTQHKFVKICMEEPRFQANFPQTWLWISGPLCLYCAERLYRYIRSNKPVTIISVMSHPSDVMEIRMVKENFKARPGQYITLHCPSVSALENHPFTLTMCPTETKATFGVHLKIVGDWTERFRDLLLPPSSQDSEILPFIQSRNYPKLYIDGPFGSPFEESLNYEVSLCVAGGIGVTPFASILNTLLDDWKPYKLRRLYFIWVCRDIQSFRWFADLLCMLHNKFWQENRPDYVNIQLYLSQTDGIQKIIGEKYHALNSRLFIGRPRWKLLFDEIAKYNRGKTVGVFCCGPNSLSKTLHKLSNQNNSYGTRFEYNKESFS

[20] = target: NADPH oxidase 5 (Homo sapiens) (UniProt Q96PH1); assay: compounds shifting NOX5 Amplex Red fluorescence – cell-based, HEK293-NOX5, NOX inhibitor project, primary screen (AID 1161); settings: HEK293-NOX5, ionomycin, 45 min, higher = more signal
Chain of NADPH oxidase 5 (Homo sapiens) (Q96PH1 whole entry, looked up): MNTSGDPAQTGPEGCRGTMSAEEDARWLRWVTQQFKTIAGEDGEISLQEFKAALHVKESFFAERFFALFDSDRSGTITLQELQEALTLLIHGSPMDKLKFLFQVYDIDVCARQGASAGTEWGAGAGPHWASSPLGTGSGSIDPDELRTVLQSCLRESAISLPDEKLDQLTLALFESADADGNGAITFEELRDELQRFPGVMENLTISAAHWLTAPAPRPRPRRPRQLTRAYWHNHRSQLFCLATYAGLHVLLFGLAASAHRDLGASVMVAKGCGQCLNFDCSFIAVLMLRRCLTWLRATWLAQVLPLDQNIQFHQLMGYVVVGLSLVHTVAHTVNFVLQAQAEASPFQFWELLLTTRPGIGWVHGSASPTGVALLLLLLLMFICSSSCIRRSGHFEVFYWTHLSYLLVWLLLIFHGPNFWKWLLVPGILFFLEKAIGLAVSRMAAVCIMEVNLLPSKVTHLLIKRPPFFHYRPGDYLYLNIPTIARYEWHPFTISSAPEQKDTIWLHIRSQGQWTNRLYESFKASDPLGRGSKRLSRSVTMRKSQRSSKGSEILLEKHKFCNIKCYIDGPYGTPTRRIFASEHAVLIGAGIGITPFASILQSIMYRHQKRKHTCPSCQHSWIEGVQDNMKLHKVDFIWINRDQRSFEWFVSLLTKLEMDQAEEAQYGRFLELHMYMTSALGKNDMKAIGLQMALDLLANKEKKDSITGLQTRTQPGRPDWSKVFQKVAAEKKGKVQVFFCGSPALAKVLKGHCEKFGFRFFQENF

Structure (SMILES)	composite z-score [1]	z-score [2]	z-score [3]	z-score [4]	z-score [5]	composite z-score [6]	composite z-score [7]	composite z-score (Torsin-1A (Homo sapiens) [8])	composite z-score (Torsin-1A (Homo sapiens) [9])	composite z-score [10]	z-score [11]	composite z-score [12]	z-score [13]	z-score [14]	z-score [15]	z-score [16]	z-score [17]	z-score [18]	z-score [19]	z-score [20]
COCCOC(=O)N1C(=O)[C@@]2(c3ccccc31)[C@H](c1ccc(OCCO)cc1)N1[C@H](c3ccccc3)[C@H](c3ccccc3)OC(=O)[C@H]1[C@@H]2C(=O)N1CCN(c2ncccn2)CC1	0.453	-2 (inactive)	-0.266 (inactive)	0.22 (inactive)	4.01 (inactive)	0.826	0.134	0.819	0.794	1.86	0.118 (inactive)	0.547	22.1 (active)	6.25 (inactive)	1.4 (inactive)	1.56 (inactive)	0.0018	1.19 (inactive)	0.262 (inactive)	0.618
CN(C)C(=O)[C@@]1(CCS(=O)(=O)c2ccccc2)N=C(c2ccc(OCCCO)cc2)O[C@H]1c1ccccc1N=[N+]=[N-]	1	-3.2 (inactive)	1.75 (inactive)	0.447 (inactive)	-1.37 (inactive)	1.82	0.0569	0.155	0.797	-0.337	0.395 (inactive)	-0.148	28.1 (active)	27.4 (active)	1.78 (inactive)	2.09 (inactive)	-0.76	-2.01 (inactive)	-0.478 (inactive)	-0.984
CO[C@H]1O[C@H](CO)[C@@H](OC(=O)Nc2ccccc2)[C@@H]2OC(=O)[C@H](Cc3ccccc3)C/C=C/C[C@@H](Cc3ccccc3)C(=O)O[C@@H]12	0.399	-3.81 (inactive)	-0.805 (inactive)	0.512 (inactive)	-1.36 (inactive)	0.564	-0.0762	0.527	0.348	1.62	0.863 (inactive)	0.302	10.1 (active)	0.342 (inactive)	-1.91 (inactive)	-0.681 (inactive)	1.31	-3.35 (inactive)	-0.599 (inactive)	-1.57
CN(C)CCCC[C@@H]1NC(=O)[C@@H]2C[C@H](C(=O)NCc3ccc(F)cc3)[C@H](c3ccc(O)cc3)N2C1=O	0.939	0.0109 (inactive)	-0.886 (inactive)	0.557 (inactive)	-0.636 (inactive)	-0.574	0.305	0.704	0.249	2.28	-0.876 (inactive)	-0.0501	1.98 (inactive)	0.947 (inactive)	-1.62 (inactive)	0.35 (inactive)	0.359	0.391 (inactive)	-0.25 (inactive)	0.714
[N-]=[N+]=NCc1ccccc1C[C@]1(C(=O)O)COC(c2ccc(OCCCO)cc2)=N1	-0.333	0.432 (inactive)	0.475 (inactive)	-0.426 (inactive)	-0.916 (inactive)	-0.878	-0.13	0.861	0.0486	-1.03	0.0626 (inactive)	0.118	5.11 (inactive)	0.179 (inactive)	1.56 (inactive)	-0.315 (inactive)	0.49	0.0988 (inactive)	1.27 (inactive)	0.641
O=C1C2C=CC(C(O)c3ccc([N+](=O)[O-])cc3)N(Nc3ccccc3)C2C(=O)N1c1ccccc1 (stereo not given)	0.0051	0.0203 (inactive)	-0.0023 (inactive)	-0.333 (inactive)	0.495 (inactive)	-0.146	-0.101	-0.132	0.221	-0.653	-1.21 (inactive)	0.124	3.99 (inactive)	2.55 (inactive)	2.09 (inactive)	1.9 (inactive)	-1.32	-2.02 (inactive)	-4.69 (inactive)	-2.53
CN(C)CCCC[C@@H]1NC(=O)[C@@H]2C[C@H](C(=O)NCCCCCCNC(=O)CS)[C@H](c3cccc(OCCO)c3)N2C1=O	0.152	0.425 (inactive)	-0.332 (inactive)	-0.256 (inactive)	-0.995 (inactive)	-0.149	-0.0471	0.77	0.702	0.919	-0.0099 (inactive)	-0.416	3.24 (inactive)	0.681 (inactive)	-0.0935 (inactive)	0.496 (inactive)	1.91	2.03 (inactive)	0.84 (inactive)	1.84
C=CCN1C(=O)[C@]2(O[C@H](CCn3cc([C@H](O)c4ccccc4)nn3)[C@@H]([Si](C)(C)c3ccc(OC)cc3)[C@@H]2C)c2cc(N3C(=O)c4cccc5cccc3c45)ccc21	0.0898	-6.26 (inactive)	-0.774 (inactive)	9.81 (active)	-0.745 (inactive)	0.633	-0.255	-0.439	1.18	0.204	0.443 (inactive)	-0.101	5.26 (inactive)	1.59 (inactive)	1.97 (inactive)	0.889 (inactive)	0.435	1.06 (inactive)	1.11 (inactive)	0.797
C[C@H]1NC(=O)C([C@@H](C)OCc2ccccc2)NC(=O)[C@@]23C(=O)N[C@@H](Cc4ccccc4)C2[C@H](C)[C@@]2(C)O[C@H]2C3/C=C/C/C=C\CNC1=O (stereo not given in full)	0.0077	-1.16 (inactive)	1.3 (inactive)	4.12 (inactive)	-0.836 (inactive)	-0.556	-0.179	0.378	0.352	0.551	-0.009 (inactive)	-0.0501	1.88 (inactive)	0.58 (inactive)	0.761 (inactive)	0.427 (inactive)	-0.104	-0.118 (inactive)	-1.16 (inactive)	-0.16
COCCCN1C(=O)[C@@]2(Cc3ccccc31)c1ccccc1C(=O)N(Cc1ccccc1OC)[C@H]2c1ccc(CO)cc1	-0.0515	0.532 (inactive)	0.53 (inactive)	0.0279 (inactive)	1.2 (inactive)	-0.111	-0.108	-0.596	-0.274	0.0923	0.168 (inactive)	0.193	0.883 (inactive)	0.216 (inactive)	0.0049 (inactive)	-0.185 (inactive)	0.592	0.0278 (inactive)	0.545 (inactive)	1.41
COCCOC(=O)N1C(=O)[C@@]2(c3cc(C#Cc4ccc(OC)cc4)ccc31)[C@H](C(=O)N1CCCCCCC1)[C@H]1C(=O)O[C@H](c3ccccc3)[C@H](c3ccccc3)N1[C@@H]2c1ccccc1OCCO	1.15	-0.751 (inactive)	-1.4 (inactive)	-1.42 (inactive)	0.323 (inactive)	1.53	1.59	1.43	1.18	1.9	0.0696 (inactive)	2.74	0.688 (inactive)	1.36 (inactive)	0.286 (inactive)	1.07 (inactive)	-0.17	0.0983 (inactive)	-0.0381 (inactive)	0.724
CCCCN1CC=CC23O[C@@H]4C=CCOC(=O)[C@@H]4[C@H]2C(=O)N(C(CO)C(C)C)[C@@H]3C1=O (stereo not given in full)	-0.0661	0.233 (inactive)	0.946 (inactive)	0.463 (inactive)	0.547 (inactive)	-0.507	-0.34	-0.241	-0.436	0.605	-0.62 (inactive)	-0.0697	1.16 (inactive)	0.574 (inactive)	1.06 (inactive)	0.407 (inactive)	-0.272	0.835 (inactive)	0.17 (inactive)	1.88
CN(C)CCCNC(=O)[C@@]1(Cc2ccccc2I)c2ccccc2C(=O)N(Cc2ccccc2)[C@H]1c1ccc(CO)cc1	0.652	-5.58 (inactive)	0.113 (inactive)	0.351 (inactive)	2.56 (inactive)	-0.203	-0.471	0.0857	0.325	1.41	-0.206 (inactive)	-0.729	1.88 (inactive)	0.614 (inactive)	-1.26 (inactive)	0.452 (inactive)	-0.5	-8.23 (active)	-3.08 (inactive)	-1.71
COCCOC(=O)N1C(=O)[C@@]2(c3ccccc31)[C@H](C(N)=O)[C@H]1C(=O)O[C@H](c3ccccc3)[C@H](c3ccccc3)N1[C@@H]2c1ccc(OCCO)cc1	0.62	-1.57 (inactive)	-0.762 (inactive)	-1.28 (inactive)	-1.15 (inactive)	0.554	0.0155	1.13	1.14	1.9	1.15 (inactive)	0.196	3.76 (inactive)	0.527 (inactive)	-0.535 (inactive)	0.436 (inactive)	-0.211	-0.555 (inactive)	1.1 (inactive)	0.00857
CC(=O)c1ccc(C(O)C2C=CC3C(=O)NC(=O)C3N2Nc2ccc(Cl)cc2Cl)cc1 (stereo not given)	0	0.102 (inactive)	-0.806 (inactive)	0.626 (inactive)	0.412 (inactive)	0.147	0.0565	0.027	0.0127	-0.257	-2.32 (inactive)	0.0267	2.38 (inactive)	0.738 (inactive)	1.15 (inactive)	1 (inactive)	-0.497	-0.826 (inactive)	-5.81 (inactive)	-3.8
COC(=O)C1=CC(CCCO)=CC(c2ccc(CN3CCCC3)cc2)N(Cc2sc3ccccc3c2Cl)C=C1C(=O)OC (stereo not given)	1.25	-3.24 (inactive)	-0.782 (inactive)	0.209 (inactive)	-1.74 (inactive)	1.85	0.662	0.591	1.88	0.836	1.68 (inactive)	1.17	3.27 (inactive)	-0.28 (inactive)	-0.235 (inactive)	-1.02 (inactive)	1.6	0.613 (inactive)	0.311 (inactive)	0.116
